In PubChem BioAssay (NCATS):
Inconclusive results are not listed. Activity calls are given as the source filed them. The call rests on the fitted dose curve; in most records, active means well fitted curve in the direction sought with a large enough effect; inconclusive means small, poorly fitted or top-dose-only effect, or another doubt; inactive means no such curve, though single readings can be large; an effect the other way counts as inactive or inconclusive.

Tested on: not listed separately
Assay: qHTS for Inhibitors of Ubiquitin-specific Protease USP2a Using CHOP2 as the Reporter: Cytotox Assay (AID 652170); further: nearly all actives have a fitted effect of over 70% in size;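 on activity change, negative = cytotoxicity: HCT116 human colon cancer cells at 600 per well; plate controls were DMSO-treated cells for no effect and wells without cells for full effect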
Settings: HCT116 viability, CellTiter-Glo luminescence, 72 h; series mostly up to 46.1 µM; activity change, negative = cytotoxicity: at the top concentration
How it was run: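 Cytotoxicity read as ATP luminescence (CellTiter-Glo) after 72 hr compound treatment at 37 deg C. Cells: HCT116, 600/well in DMEM plus 10% FBS. Normalization between DMSO-treated cells and cell-free wells.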
Potency means the concentration at half of the fitted maximal effect.

SMILES | Potency | activity change, negative = cytotoxicity
Cc1ccc(S(=O)(=O)Nc2ccc(OC(F)(F)F)cc2C(=O)Nc2nc(-c3ccccc3)cs2)cc1 | 5.9 µM (active) | 
Cc1ccc(-c2cc(C(=O)Nc3ccncc3)c3ccccc3n2)cc1C | 18.7 µM (active) | 
CCCCC1CCC(C(=O)Nc2ccc(S(=O)(=O)Nc3cc(C)on3)cc2)CC1 (centres undefined) |  | -5.01% (inactive)
Cc1ccc(-c2cc(C(=O)Nc3cccnc3)c3ccccc3n2)cc1C |  | -3.45% (inactive)

Target: Ubiquitin carboxyl-terminal hydrolase 2 (Homo sapiens) (UniProt O75604)
Assay: qHTS for Inhibitors of Ubiquitin-specific Protease USP2a Using CHOP2 as the Reporter: K484 Substrate (AID 652173);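 further: cleavage of internally quenched K48 di-ubiquitin substrate measured as rising fluorescence over time; nearly all actives have a fitted effect of over 70% in size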
Settings: USP2 cleavage of DiUb K48 IQF substrate, fluorescence; series mostly up to 57.5 µM; activity change, negative = inhibition: at the top concentration
How it was run: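 Kinetic fluorescence (Ex 525/Em 598) tracked cleavage of an internally quenched K48 di-ubiquitin substrate, added as a 100 nM solution. The enzyme was added as a 5 nM USP2 solution before compound pinning, with no-enzyme controls. Buffer: Tris pH 8, beta-mercaptoethanol, CHAPS.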

Ubiquitin carboxyl-terminal hydrolase 2 (Homo sapiens), sequence (O75604 whole entry, looked up): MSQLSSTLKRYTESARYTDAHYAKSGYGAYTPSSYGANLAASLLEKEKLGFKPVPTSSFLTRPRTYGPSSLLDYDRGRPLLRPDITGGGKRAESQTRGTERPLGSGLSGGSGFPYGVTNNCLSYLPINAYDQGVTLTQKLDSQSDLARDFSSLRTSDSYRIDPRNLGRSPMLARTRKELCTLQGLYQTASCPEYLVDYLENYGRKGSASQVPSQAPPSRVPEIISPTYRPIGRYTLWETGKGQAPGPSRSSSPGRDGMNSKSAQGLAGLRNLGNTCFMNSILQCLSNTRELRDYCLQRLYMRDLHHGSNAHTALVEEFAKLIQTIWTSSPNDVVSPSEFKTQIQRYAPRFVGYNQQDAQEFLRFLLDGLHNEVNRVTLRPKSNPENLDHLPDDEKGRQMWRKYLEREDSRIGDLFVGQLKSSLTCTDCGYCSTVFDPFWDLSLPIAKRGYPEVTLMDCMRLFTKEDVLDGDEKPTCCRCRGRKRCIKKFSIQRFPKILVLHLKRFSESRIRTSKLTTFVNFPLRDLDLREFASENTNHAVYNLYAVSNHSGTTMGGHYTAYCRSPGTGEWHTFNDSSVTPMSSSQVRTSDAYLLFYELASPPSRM

SMILES | Potency
Cc1ccc(-c2cc(C(=O)Nc3ccc4ccccc4c3)c3ccccc3n2)cc1C | 19.3 µM (active)
Cc1ccc(-c2cc(C(=O)Nc3ccc(C#N)cc3)c3ccccc3n2)cc1C | 12.2 µM (active)
Cc1ccc(-c2cc(C(=O)Nc3ccc4[nH]ccc4c3)c3ccccc3n2)cc1C | 8.63 µM (active)
Cc1ccc(-c2cc(C(=O)Nc3ccc(S(=O)(=O)Nc4cccnc4)cc3)c3ccccc3n2)cc1C | 6.85 µM (active)
Cc1ccc(S(=O)(=O)Nc2ccc(OC(F)(F)F)cc2C(=O)Nc2nc(-c3ccccc3)cs2)cc1 | 2.43 µM (active)
Cc1ccc(S(=O)(=O)Nc2ccc(C(=O)Nc3nc(-c4ccccc4)cs3)cc2Cl)cc1 | 2.17 µM (active)
Cc1ccc(-c2cc(C(=O)Nc3ccncc3)c3ccccc3n2)cc1C | 13.7 µM (active)
CCCCC1CCC(C(=O)Nc2ccc(S(=O)(=O)Nc3cc(C)on3)cc2)CC1 (centres undefined) | 12.2 µM (active)
Cc1ccc(S(=O)(=O)Nc2ccc(Cl)c(C(=O)Nc3nc(-c4ccccc4)cs3)c2)cc1 | 2.43 µM (active)
Cc1ccc(S(=O)(=O)Nc2ccccc2C(=O)Nc2cnc(-c3ccccc3)cn2)cc1 | 3.43 µM (active)
O=C(Nc1ccc(S(=O)(=O)Nc2nccs2)cc1)c1ccc2ccccc2c1 | 2.73 µM (active)
Cc1ccc(-c2cc(C(=O)Nc3cccc(S(=O)(=O)Nc4nccs4)c3)c3ccccc3n2)cc1C | 3.06 µM (active)
O=S(=O)(Nc1nccs1)c1ccc(Nc2nc(-c3ccc(-c4ccccc4)cc3)cs2)cc1 | 1.93 µM (active)
Cc1ccc(-c2cc(C(=O)Nc3cccc(S(N)(=O)=O)c3)c3ccccc3n2)cc1C | 5.44 µM (active)
Cc1ccc(-c2cc(C(=O)Nc3cccnc3)c3ccccc3n2)cc1C | 19.3 µM (active)
O=C(C[C@H]1CC[C@@H](C(=O)Nc2ccc(S(=O)(=O)Nc3nccs3)cc2)C1)c1ccccc1 | 19.3 µM (active)
CCCCC1CCC(C(=O)Nc2ccc(S(=O)(=O)Nc3nccs3)cc2)CC1 (centres undefined) | 4.85 µM (active)
Cc1ccc(-c2cc(C(=O)Nc3ccc(S(C)(=O)=O)cc3)c3ccccc3n2)cc1C | 6.85 µM (active)

Target: Tyrosine-protein kinase Yes (Homo sapiens) (UniProt P07947)
Assay: qHTS for small molecule inhibitors of Yes1 kinase: Primary Screen (AID 686947); further: nearly all actives have a fitted effect of over 60% in size;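 on activity change, negative = inhibition: plate controls were DMSO with enzyme for no effect and no-enzyme DMSO wells for full effect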
Settings: Yes1 kinase biochemical qHTS inhibition; series mostly up to 76.9 µM; activity change, negative = inhibition: at the top concentration
How it was run: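 ADP-Glo luminescence reports ADP formed by 4 nM Yes1 phosphorylating poly(E4Y) (0.3 mg/mL) with 0.1 mM ATP for 60 min at room temperature, following 20 min compound preincubation; normalised between DMSO wells with and without enzyme.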

Tyrosine-protein kinase Yes (Homo sapiens), sequence (P07947 whole entry, looked up): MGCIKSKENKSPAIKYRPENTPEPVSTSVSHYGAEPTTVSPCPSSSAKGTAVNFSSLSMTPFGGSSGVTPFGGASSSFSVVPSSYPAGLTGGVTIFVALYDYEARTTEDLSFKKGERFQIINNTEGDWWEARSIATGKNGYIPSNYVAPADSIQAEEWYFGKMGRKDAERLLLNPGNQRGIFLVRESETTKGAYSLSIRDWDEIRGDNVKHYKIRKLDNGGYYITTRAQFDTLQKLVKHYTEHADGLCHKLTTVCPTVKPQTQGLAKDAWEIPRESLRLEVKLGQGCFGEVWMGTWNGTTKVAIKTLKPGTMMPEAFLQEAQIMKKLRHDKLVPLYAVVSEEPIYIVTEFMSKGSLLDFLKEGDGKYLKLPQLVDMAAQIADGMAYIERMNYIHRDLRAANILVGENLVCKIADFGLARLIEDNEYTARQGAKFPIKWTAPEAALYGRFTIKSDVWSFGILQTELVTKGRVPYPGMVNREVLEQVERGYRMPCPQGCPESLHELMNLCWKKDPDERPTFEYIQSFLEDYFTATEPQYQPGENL

SMILES | activity change, negative = inhibition | Potency
COc1cccc(Nc2nccc(-c3cnn4ncccc34)n2)c1 | -40.5% (inactive) | 
c1ccc(Oc2ccc(Nc3ncc(-c4ccccc4)o3)cc2)cc1 | -0.567% (inactive) | 
O=C(Nc1n[nH]c2cc(-c3cc(F)ccc3F)ccc12)C1CC1 |  | 26 µM (active)
COc1cc(C=NNc2ncnc3c2cnn3Cc2ccccc2)ccc1O |  | 0.116 µM (active)
NC(=O)c1ccc(Oc2nccc(-c3c(-c4ccc(F)cc4)ncn3C3CCNCC3)n2)cc1 |  | 11.6 µM (active)
CS(=O)(=O)CCNCc1ccc(-c2ccc3ncnc(Nc4ccc(OCc5cccc(F)c5)c(C(F)(F)F)c4)c3c2)o1 | -14.6% (inactive) | 
Nc1ccc(C#Cc2cncnc2Nc2ccc(OCc3cccc(F)c3)c(Cl)c2)cc1 | -11.1% (inactive) | 
NS(=O)(=O)c1ccc(N=Nc2c(O)[nH]c3cccc(CCc4ccncc4)c23)cc1 | 9.29% (inactive) | 
CC(C)c1ccc(-c2cc(-c3cn[nH]c3-c3ccccn3)ccn2)cc1 |  | 23.2 µM (active)
O=C(OC1CNC(C#Cc2cc3ncnc(Nc4ccc5c(ccn5Cc5cc(F)ccc5F)c4)c3s2)C1)N1CCOCC1 (centres undefined) |  | 29.2 µM (active)
CN1CCC(n2cnc(-c3ccc(F)cc3)c2-c2ccnc(N)n2)CC1 |  | 18.4 µM (active)
CN1CCC(n2cnc(-c3ccc(F)cc3)c2-c2ccnc(Nc3ccccc3)n2)CC1 |  | 1.16 µM (active)
COc1cc(C=NNc2ncnc3[nH]ncc23)ccc1O |  | 0.232 µM (active)
COc1cc2ncnc(Nc3ccc(C)c(O)c3)c2cc1OC |  | 0.164 µM (active)
O=C1Nc2ccc(-c3cccnc3)cc2C1=Cc1cc(Br)c(O)c(Br)c1 |  | 0.412 µM (active)
COc1ccc(-c2nn3ncccc3c2-c2ccnc(Nc3ccc(F)c(F)c3)n2)cc1 |  | 0.328 µM (active)
CS(=O)(=O)CCNCc1coc(-c2ccc3ncnc(Nc4ccc(OCc5ccccc5)cc4)c3c2)c1 |  | 1.84 µM (active)
COc1cc2ncn(-c3cc(OCc4ccccc4C(F)(F)F)c(C(=O)N(C)C)s3)c2cc1OC |  | 7.33 µM (active)
CC(=O)Nc1cccc(C#Cc2cncnc2Nc2ccc(OCc3cccc(F)c3)c(Cl)c2)n1 | -14% (inactive) | 
COc1cc(Nc2nccc(-c3cnn4ncccc34)n2)cc(OC)c1 |  | 0.519 µM (active)
CS(=O)(=O)Nc1ccc(N=Cc2c(O)[nH]c3ccccc23)cc1 |  | 3.68 µM (active)
Cc1cc(-c2ccccn2)cc(C)c1C=Cc1cncc(-c2nn[nH]n2)c1 |  | 2.07 µM (active)
